Screening data from PubChem BioAssay.
ATXN2 expr inh: inhibitors of ATXN2 expression | HEK-293 ATXN2-luciferase reporter, luminescence, 24 h | Potency, µM (highest dose often 57 µM), for the others: at the top dose activity change, negative = inhibition, hits mostly inhibitors | 360,000 compounds, 0.72% hits | AID 1745845; note: % is set by controls: 0 for no effect and ±100 for the full control effect; nearly all actives have a fitted effect of over 55% in size
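qHTS (up to 57 uM final) was run with 24 h compound exposure of reporter cells at 37 °C. Each well was multiplexed: SteadyGlo luminescence measured ATXN2-luciferase expression after a fluorogenic Gly-Phe-AFC viability readout (25 uM final).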
DT40 TDP1 CPT: growth inhibition of DT40 Tdp1-/-;hTDP1 cells with camptothecin (screen for TDP1 inhibitors). Potency, µM (doses to about 46.2 µM), for inactives: top-dose activity change, negative = growth inhibition, actives largely listed as inhibitors. 420,000 compounds, 12% hits. AID 686979. chicken DT40 Tdp1-/-;hTDP1 cells + 20 nM CPT, ATP luminescence, 48 h; note: % is set by controls: 0 for no effect and ±100 for the full control effect; nearly all actives have a fitted effect of over 55% in size
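Cell growth measured by CellTiter-Glo luminescence after a minimum 48 h, 37 C compound exposure with 20 nM CPT in Tdp1-knockout DT40 cells stably expressing hTDP1, seeded 400/well; qHTS titration format.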
HepG2 viability: HepG2 cytotoxicity, counter-screen for TGF-b inhibitors. AID 588856. HepG2 CAGA-GFP viability, ATP luminescence, 18 h. Potency, µM (doses to about 46.1 µM), for inactives: top-dose activity change, negative = cytotoxicity, hits mostly cytotoxic. 410,000 compounds, 0.76% hits
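CellTiter-Glo luminescence gave cytotoxicity after 18 hours at 37 degrees C. The cells were HepG2 CAGA-GFP in 1% FBS DMEM, stimulated with 500 pg/mL TGF-beta after compound addition. %Activity was normalised to no-cell wells (complete cell-killing) and DMSO (no toxicity), and curves were fitted and classified.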
TDP1 cell noCPT: qHTS for Inhibitors of human tyrosyl-DNA phosphodiesterase 1 (TDP1): qHTS in cells in absence of CPT | DT40 Tdp1-/- hTDP1 cells, no CPT, ATP luminescence, 48 h | 420,000 compounds, 15% hits | Potency, µM (titrated, usually from 46.2 µM), for the others: top-dose activity change, negative = growth inhibition, hits mostly inhibitors; note: % is set by controls: 0 for no effect and ±100 for the full control effect; nearly all actives have a fitted effect of over 55% in size
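Stably hTDP1-transfected Tdp1-null chicken DT40 cells were treated with library compounds minus camptothecin and grown for at least 48 hr at 37 °C, after which cellular ATP was quantified by luminescence.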
TGFb SMAD3 inh: blocks TGF-b signaling | HepG2 CAGA-GFP TGF-b/SMAD3 reporter, GFP fluorescence, 18 h; TGF-beta stimulated, 500 pg/mL final | Potency, µM (titrated, usually from 46.1 µM), without a hit: at the top dose activity, negative = inhibition, actives largely listed as inhibitors | 410,000 compounds, 1.2% hits | AID 588855; note: % is set by controls: 0 for no effect and ±100 for the full control effect; nearly all actives have a fitted effect of over 65% in size
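HEPG2 CAGA-GFP, 1000 cells/well; 2 h settle, 37 C; cpd via pin tool; TGF-b 500 pg/mL final; 18 h, 37 C; GFP imaging ex488/em500-530; %Activity normalised to -TGF-b and +DMSO controls; CRC fit, curve class.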
S2 tox: reduces viability in counter-screen for ATXN expression inhibitors. S2 cells (HEK-293 line with an ATXN2-luciferase reporter) viability, CellTiter-Fluor protease fluorescence, 24 h. Potency, µM (titrated, usually from 56.7 µM), actives largely listed as cytotoxic. 400,000 compounds, 0.49% hits. AID 651635; note: nearly all actives have a fitted effect of over 40% in size
* marks the source's active call; other numbers are inactive results; i = inactive; ? = inconclusive; · = no result shown. Sampled rows, rich in hits. Any-hit rate of the full collection: about 17%. Calls come from the whole dose curve; as a rule, active = well fitted curve in the direction sought with a large enough effect; inconclusive = small, poorly fitted or top-dose-only effect, or another doubt; inactive = no such curve, though single readings can be large; an effect the other way counts as inactive or inconclusive. Potency is the fitted concentration of half-maximal effect.

SMILES	ATXN2 expr inh	DT40 TDP1 CPT	HepG2 viability	TDP1 cell noCPT	TGFb SMAD3 inh	S2 tox
O=C(Nc1ccc(Cl)cc1)N1CCC(c2nc(-c3ccccc3Cl)no2)CC1	-38%	23µM*	-20%	18µM*	?	i
CC(C)Oc1cccc(-c2cc(C(=O)NN3CCOCC3)c3ccccc3n2)c1	3%	15µM*	-18%	10µM*	6%	i
Cc1ccc(CN(Cc2ccco2)c2cnc(S(C)(=O)=O)nc2C(=O)Nc2ccccc2Br)o1	7%	9.2µM*	-10%	8.2µM*	-6%	i
O=C(NCCC1=CCCCC1)c1coc(=O)c(Br)c1	?	0.12µM*	-87%	0.37µM*	?	·
C[C@H](CO)N1C[C@H](C)[C@@H](CN(C)Cc2ccncc2)Oc2c(cccc2N(C)C)C1=O	9%	3%	-16%	3%	-2%	?
CC(C)=CCN1CCN(CCC2=C(C)CCCC2(C)C)CC1CCO (centres undefined)	-17%	?	-26%	?	-11%	i
C/C=C/COC(=O)c1[nH]c2c(c1C)C(=O)CC(c1ccco1)C2 (centres undefined)	?	0.29µM*	-10%	0.21µM*	?	?
Cn1c(Sc2ccc(C(=O)O)cc2[N+](=O)[O-])nnc1-c1ccccc1	4%	21µM*	-4%	?	?	i
COc1ccc(S(=O)(=O)N2CC(C(=O)O)Oc3ccccc32)cc1 (centres undefined)	-19%	-4%	-4%	-19%	1%	i
Cc1sc2nc(SCC(=O)NCc3cccs3)[nH]c(=O)c2c1C	7%	-6%	-3%	-2%	1%	i
CCN(CC)c1nc2c(S(=O)(=O)c3ccccc3)nnn2c2ccc(Cl)cc12	-15%	?	-21%	?	?	i
CCOC(=O)[C@]12CCC=C1N(Cc1ccco1)C(=O)[C@H](CC(=O)N1CCOCC1)C2	17%	2%	·	0%	·	i
CCc1ccc(NC(=O)CSc2nc3ccccc3nc2N2CCCC2)cc1	3%	10µM*	-3%	4.6µM*	8%	?
Cc1ccc(Cl)cc1N1CCN(C(=O)COCc2cc(-c3ccc4c(c3)OCO4)on2)CC1	·	-1%	-20%	-25%	-19%	·
S=C(Nc1ccccc1Cl)N(Cc1ccccc1)Cc1cccnc1	-13%	14%	-4%	16µM*	2%	i
CCOC(=O)Nc1ccc(C(=O)/C=C/c2ccccc2)cc1	-29%	5.2µM*	-47%	2.6µM*	?	?
C=CCn1c(SCC(=O)NCCC2=CCCCC2)nc2ccc(Cl)cc2c1=O	7%	23µM*	9%	?	-7%	i
Cc1c(O)cnc2nn(-c3ccccc3)c(=N)n12	15%	-1%	6%	-7%	-8%	i
COc1ccc2c(c1)c1c(c(=O)n(Cc3ccccc3)c(=O)n1CC(=O)Nc1cc(C)cc(C)c1)n2C	4%	?	-33%	-25%	-15%	i
CC(=O)C1=C(c2ccc(Cl)c(Cl)c2)N(C(C)=O)n2c(C)nnc2S1	28µM*	2.9µM*	7.9µM*	4.1µM*	?	?
Cc1cc(OCC(=O)N(C)Cc2ccccc2)ccc1Cl	51%	-9%	-21%	?	1%	i
O=P(C(=S)Nc1ccccc1Cl)(c1ccccc1)c1ccccc1	·	9.2µM*	-23%	15µM*	0%	?
Cc1nc(N2CCN(C(=O)c3ccco3)CC2)nc2c1C(=O)CCC2	20%	?	1%	7%	0%	i
CC(C)CN(C(=O)CSc1nc2ccccc2o1)c1c(N)n(Cc2ccccc2)c(=O)[nH]c1=O	7%	18µM*	5%	21µM*	?	i
CNC(=O)c1ccccc1Sc1ccc2c(C=Cc3ccccn3)n[nH]c2c1	9%	·	·	·	·	·
SMILES	ATXN2 expr inh	DT40 TDP1 CPT	HepG2 viability	TDP1 cell noCPT	TGFb SMAD3 inh	S2 tox
Cc1ccccc1Cn1c(C)c(C(=O)NCCC#N)sc1=O	-3%	-5%	1%	-5%	-19%	i
CCOC(=O)c1sc2nc(C)nc(N3CCN(S(=O)(=O)c4ccccc4)CC3)c2c1C	1%	8.2µM*	0%	6.5µM*	0%	i
Cn1c(OCc2cccnc2)nc2c1c(=O)n(Cc1ccccc1)c(=O)n2C	-1%	?	-6%	18µM*	6%	i
COCCNS(=O)(=O)c1cc2[nH]c3c(c2cc1C)C(=O)CC(C)(C)C3	21%	-1%	-35%	?	0%	i
Cc1ccc(NC(=O)Cn2c(=O)n(CC3CCCO3)c(=O)c3ccccc32)cc1 (centres undefined)	-5%	-26%	0%	-24%	4%	i
O=C(CCc1cn(Cc2ccccc2F)c2ccccc12)NCc1ccc(Cl)cc1	·	?	-30%	?	?	·
CCOc1ccc(-n2c(=O)c3c(C)c(C)sc3n(CC(=O)C(C)(C)C)c2=O)cc1	16%	?	-2%	23µM*	-3%	i
COc1cccc(O)c1CN1CCCC(C(=O)c2cccc(C(F)(F)F)c2)C1 (centres undefined)	-37%	16µM*	-52%	23µM*	16µM*	i
CCOc1cc(CNn2cnnc2)cc(Cl)c1OCC(=O)NC(C)(C)C	3%	-5%	-17%	-22%	-3%	i
Cc1cccc(-c2nc(NCCCN3CCOCC3)c3ccccc3n2)c1	-16%	18µM*	-15%	?	23%	i
CC(=O)C1=C(c2ccc(Cl)c(Cl)c2)N(C(C)=O)n2cnnc2S1	·	2.6µM*	-94%	2.9µM*	5.6µM*	·
CCOC(=O)C1CCN(C(=O)C2CCCN(S(=O)(=O)c3ccc(OCC)c(Cl)c3)C2)CC1 (centres undefined)	-24%	6.5µM*	-94%	5.8µM*	?	i
Cc1ccc2c(c1)C(=O)C(=O)N2Cc1ccc(OCCC(C)C)cc1	·	0.41µM*	-5%	0.41µM*	?	·
CC(=O)Nc1ccc(Nc2ccc(S(=O)(=O)C(F)(F)F)cc2[N+](=O)[O-])cc1	-16%	?	0%	21µM*	?	i
CCOc1ccc(C2c3c(oc4ccc(C)cc4c3=O)C(=O)N2CCCN(C)C)cc1 (centres undefined)	16%	2%	2%	-6%	16%	i
